# eIF4H inh: inhibitors of RNA binding by human eIF4H | AID 2012 | Q15056 | 290,000 tested, 0.94% active | inhibition, % at 35 µM | eIF4H fluorescence polarization binding assay;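 note: calls also rest on retests at 20 µM and on dose response follow-up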
# PABP FP inh: blocks human PABP binding to poly(A) RNA; P11940; fluorescence polarization; inhibition, % at 35 µM; 290,000 tested, 1% active;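 note: calls also rest on retests at 20 µM and on dose response follow-up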
# PABP1 MLLE inh: inhibitors of microRNA-mediated deadenylation, human PABP1 MLLE binding; GST-MLLE / FITC-PAM2 fluorescence polarization; inhibition, % at 20 µM; 360,000 tested, 0.36% active; AID 588489; in the data active = inhibition above about 35%, passing the limit was not always enough;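 note: plate controls were DMSO wells with GST-MLLE for no effect and wells lacking GST-MLLE protein for full effect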
# eIF4E 4G PPI: eIF4E/eIF4G interaction inhibition in translation initiation; P63073+Q04637; TR-FRET eIF4E-eIF4GI(517-606) binding, 2 h; inhibition, % at 21.7 µM; 220,000 tested, 0.37% active;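 active = inhibition above about 30%, limit read from the data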;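 note: 0% = full FRET control wells and 100% = background wells lacking eIF4GI fragment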
# PERK inhibitor: human PERK inhibition, primary cell-based screen. Q9NZJ5. CHO PERK-DD fusion, SEAP luminescence translation reporter. inhibition, % at 5.6 µM. 220,000 tested, 0.17% active. AID 1416;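 active = inhibition above the mean inhibition of all tested compounds plus 3 SD, set separately per screening campaign, cut at about 2.9% in these data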;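 note: PERK kinase domain activated by AP20187 dimerizer at 100 nM; 0% = DMSO with dimerizer and 100% = rapamycin at 8.4 µM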
# Starred values were filed as active, the others as inactive; ? = inconclusive; . = not tested or not shown; + = active, no number; [ ] = another dose, or the depositor's remark. Compounds with a hit are over-represented: about 1.6% of the library has one in this group of screens. Unless noted, the rule behind the calls is not given here.
SMILES,eIF4H inh,PABP FP inh,PABP1 MLLE inh,eIF4E 4G PPI,PERK inhibitor
COc1cc(C(O)CN)ccc1O (centres undefined),.,.,1,.,.
CN(C)[C@@H]1C(=O)C(C(N)=O)=C(O)[C@@]2(O)C(=O)C3=C(O)c4c(O)ccc(Cl)c4[C@@](C)(O)C3C[C@@H]12 (some centres undefined),64,1,8,3,-1
O=c1[nH]c(=O)n(-c2cccc(Cl)c2)c(O)c1/C=N/c1ccccn1,85*,63*,-33,9,0
CCOc1ccc(-n2c(O)c(C=NCCN3CCNCC3)c(=O)[nH]c2=O)cc1,+,60*,1,3,0
C=COCCn1c(C)c(C(C)=O)c2cc(O)ccc21,-4,8,-1,1,0
CCOC(=O)CNC(=O)CSP(=S)(OCC)OCC,2,-9,29,0,1
CCN(CC)C(=O)c1ccc(N(Cc2ccccc2)S(C)(=O)=O)cc1,-4,-8,9,.,.
O=c1[nH]c(=O)n(-c2ccc(Br)cc2)c(O)c1C=NCCN1CCCCC1,-6,-10,-33,93*,1
Cc1ccccc1-n1c(O)c(/C=N/NC(=O)c2ccncc2)c(=O)[nH]c1=O,28,19,0,2,0
Cc1cc(C=O)c(C)n1C1CCCCC1,-4,2,8,3,0
Cc1cc2c(C(C)C)c(O)c(O)c(C=O)c2c(O)c1-c1c(C)cc2c(C(C)C)c(O)c(O)c(C=O)c2c1O,95,+,9,33*[fluorescence artefact?],1
CC(C(=O)Nc1ccc(Br)cc1C(=O)c1ccccc1)N1CCCCC1 (centres undefined),-13,-5,9,0,0
CCOC(=O)C1SC2(C(F)(F)F)CC1(O)c1c(C)cc(C)nc1O2 (centres undefined),-7,-7,60*,0,0
CC(C)c1ccc(N2C(=O)CC(=O)NC2=O)cc1,?,18*,-47,.,.
O=C(N/N=C/c1c(O)n(Cc2ccco2)c(=O)[nH]c1=O)c1ccccc1O,53*,26,-57,-1,1

# Bioassay records deposited in PubChem by several laboratories.
